High-throughput results: PubChem BioAssay, National Center for Advancing Translational Sciences (NCATS)
Hits are enriched below; roughly 12% of the tested compounds scored in any of these assays.
Sm TGR block – S. mansoni TGR enzyme inhibition | purified TGR, DTNB reduction, TNB absorbance 405 nm | 360,000 tested, 3% active | Potency, µM (highest dose often 114 µM), without a hit: at the highest dose activity change, negative = inhibition, most hits filed as inhibitors | Q962Y6; active = well fitted inhibition curve with a large enough effect; inconclusive = small, poorly fitted or top-dose-only effect; inactive = no such curve, though single readings can be large or run the other way; note: potency is the fitted concentration of half-maximal effect; % is set by controls: 0 for no effect and ±100 for the full control effect; nearly all actives have a fitted effect of over 60% in size
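Kinetic colorimetric format: TGR-catalysed, NADPH-driven DTNB reduction monitored via TNB absorbance. Enzyme dispensed at 20 nM; compound exposure 15 min at room temperature before reaction start.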
FMDV antiviral – antivirals against foot and mouth disease virus. 410,000 tested, 1.2% active. Potency, µM (highest dose often 57.9 µM), for the others: top-dose activity change, negative = inhibition, actives largely listed as inhibitors. FMDV antiviral cell-based qHTS; calls by dose curve; tested in HEK293T cells; note: read-out not given here; potency is the fitted concentration of half-maximal effect; % is set by controls: 0 for no effect and ±100 for the full control effect; nearly all actives have a fitted effect of over 45% in size
Shiga toxin inh – Shiga toxin inhibition | Vero cells, Shiga toxin protein synthesis inhibition reporter | inhibition, % at 38.7 µM | 290,000 tested, 9.2% active; in the data active = inhibition mostly above about 28%, no sharp cut-off; inactive = mostly below about 43%; note: 0% is about no effect
CHX counter – affects cycloheximide protein synthesis inhibition readout, counter-screen; cell reporter, cycloheximide protein synthesis inhibition counterscreen; max response, %; 300,000 tested, 12% active; AID 2314; in the data active = max response mostly above about 13%, no sharp cut-off; inactive = mostly below about 14%; note: read at 38.3 µM for the half of the compounds with a filed dose; 0% is about no effect
* = called active by the depositor; u = inconclusive; x = not tested or not shown; [ ] = dose if it differs, or a comment.

SMILES | Sm TGR block | FMDV antiviral | Shiga toxin inh | CHX counter
Cc1cccc(C)c1NC(=O)CSc1nnc(-c2ccncc2)n1Cc1ccco1 | 8%[11.4 µM] | x | -20 | -4
O=C(NC(=S)N1CCN(c2ccc(O)cc2)CC1)c1cccs1 | 0% | 34% | 84* | 24*
CCCN1C(=O)S/C(=C\c2ccc(N3CCOCC3)cc2C)C1=O | 2% | x | 64* | 34*
CCOc1ccccc1CNC(=O)c1ccc2c(c1)nc1n2CCCCC1 | 1% | 19% | x | x
O=C(c1ccc(-c2ccccc2)cc1)N1CCCC1 | -8% | 67% | 53 | 14
Cc1nn(C)cc1/C=C/C(=O)c1cccs1 | 3% | 45% | 58* | 48*
CCCN1CCC(=O)N(C(CSc2ccc(OC)cc2)CC(C)C)CC1 (stereo unspecified) | x | x | 53* | 43*
COc1cccc(CN2CC34CCC(CC3S2(=O)=O)O4)c1 (stereo unspecified) | x | x | -5 | 15
CC(=O)c1ccc(NC(=O)CSc2cn(CC(=O)N3CCCCCC3)c3ccccc23)cc1 | -9% | -30% | x | x
Cc1ccc(Oc2ccc(-c3nc(N)nc(N)n3)cc2)cc1 | 6% | u | 29 | 12*
Cc1ncc2c(c1CNC(=O)c1ccc3c(c1)OCO3)CCN(C(=O)C1Cc3ccccc3O1)C2 (stereo unspecified) | x | -7% | x | x
CCCN1CCC(=O)N([C@H](CSc2ccc(OC)cc2)c2ccccc2)CC1 | 22µM* | 33% | 37* | 15*
CCc1nc(SCc2ccccc2C#N)n[nH]1 | -9% | 6% | 2 | -2
O=C(Nc1ccc2c(c1)OCCO2)NC1(C(F)(F)F)Oc2ccccc2O1 | 40µM* | -23% | 89* | 92*
O=C(NCC1COc2ccccc2O1)c1cccs1 (stereo unspecified) | -17% | 22% | 72* | 40*
CCOC(=O)Cc1ccc(NC(=O)N2CCOc3ccc(C)cc32)cc1 | 6% | -7% | x | x
CCOc1ccc(NC(=O)CSc2ncc3c(n2)-c2ccccc2N(C)S3(=O)=O)cc1 | 4% | -9% | x | x
Cc1cc(C(=O)N/N=C\c2cc(C(C)(C)C)c(O)c(C(C)(C)C)c2)n[nH]1 | -17% | -22% | 4 | -3
CN(C(=O)COc1coc(CN2CCN(c3ccccc3)CC2)cc1=O)c1ccccc1 | 39% | 0% | x | x
CCOc1nc(NC(=O)NS(=O)(=O)Oc2cccc(Cl)c2)nc(-c2ccccc2)n1 | 7% | 0% | -17 | 17*
COC(=O)c1cc(-c2ccc(Cl)cc2Cl)n[nH]1 | 5% | 42% | 63* | 29*
CCC(C(=O)OCC(=O)c1c(N)n(CC(C)C)c(=O)n(C)c1=O)c1ccccc1 (stereo unspecified) | 7% | 40µM* | x | x
COc1ccccc1NC(=O)c1oc2ccccc2c1NC(=O)c1cc(OC)c(OC)c(OC)c1 | x | 0% | x | x
CCN(CC)S(=O)(=O)c1ccc2c(c1)N(CC(=O)N1CCN(c3cccc(C(F)(F)F)c3)CC1)C(=O)CO2 | 1% | u | x | x
c1ccc(CSc2nnc(Cc3ccccc3)o2)cc1 | 4% | 68% | 54* | 40*
SMILES | Sm TGR block | FMDV antiviral | Shiga toxin inh | CHX counter
COc1cc(/C=C2/CCC/C(=C\c3cc(O)c(OC)c(Cl)c3)C2=O)cc(Cl)c1O | 0% | u | -20 | 0
Cc1ccc(-n2nc(C)c(C(=O)Nc3cccc(C(=O)NC4CC4)c3)n2)c(C)c1 | -2% | 28µM* | x | x
O=C(N/N=C/c1ccccc1)c1ccc(OCc2ccccc2)cc1 | -1% | 27% | 2 | 4
COc1ccc(NC(=O)c2oc3ccccc3c2NC(=O)c2cc(C)cc(C)c2)c(OC)c1 | 1% | 3% | x | x
O=C1CC(c2ccccc2Cl)c2c(sc3c(=O)[nH]c(CCl)nc23)N1 (stereo unspecified) | 25µM* | x | -1 | -1
CC(=O)c1ccc(OCCCC(=O)Nc2cc(S(=O)(=O)N(C)C)ccc2C)cc1 | -19% | 5% | -5 | -2
Cc1ccc(-n2cc(-c3ccccc3)[nH]c2=O)cc1F | u | 17% | 115* | 46*
COc1ccc(CCNC(=O)C(=O)NCC(c2ccco2)S(=O)(=O)c2ccc(C)cc2)cc1 (stereo unspecified) | -25% | u | x | x
NC(=O)c1ccccc1NC(=O)c1ccc2c(c1)OCO2 | 9% | 0% | 55* | 41*
CCn1c(=O)cc(OCC(=O)N2CCN(c3ccc(C)cc3)C(C)C2)c2ccccc21 (stereo unspecified) | -9% | 35µM* | x | x
